The text below walks through data of PubChem BioAssay AID504339 (National Center for Advancing Translational Sciences (NCATS), 2011).

In all, about 390,000 compounds went through this assay and about 17,000 (4.4%) were called active. Another 8% or so got no clear call; they are omitted. The sample as a whole holds a higher share of actives than the screen did. Values without a mark were called inactive. The call rests on the fitted dose curve; in most records, active means well fitted inhibition curve with a large enough effect; inconclusive means small, poorly fitted or top-dose-only effect; inactive means no such curve, though single readings can be large or run the other way.
On the % scale 0 is the no-effect control and ±100 the full control effect; potency means the concentration at half of the fitted maximal effect.

In the test the target is Lysine-specific demethylase 4A (Homo sapiens) (UniProt O75164). The experiment in a line: qHTS Assay for Inhibitors of JMJD2A-Tudor Domain. Further: nearly all actives have a fitted effect of over 50% in size. Conditions: AlphaScreen JMJD2A-Tudor / H3K4me3 peptide binding; series mostly up to 114 µM; activity change, negative = inhibition: at the top concentration. (In qHTS, concentration-response curves come from the screen itself.)
Chain of Lysine-specific demethylase 4A (Homo sapiens) (O75164 whole entry, looked up, the tested form may be a part): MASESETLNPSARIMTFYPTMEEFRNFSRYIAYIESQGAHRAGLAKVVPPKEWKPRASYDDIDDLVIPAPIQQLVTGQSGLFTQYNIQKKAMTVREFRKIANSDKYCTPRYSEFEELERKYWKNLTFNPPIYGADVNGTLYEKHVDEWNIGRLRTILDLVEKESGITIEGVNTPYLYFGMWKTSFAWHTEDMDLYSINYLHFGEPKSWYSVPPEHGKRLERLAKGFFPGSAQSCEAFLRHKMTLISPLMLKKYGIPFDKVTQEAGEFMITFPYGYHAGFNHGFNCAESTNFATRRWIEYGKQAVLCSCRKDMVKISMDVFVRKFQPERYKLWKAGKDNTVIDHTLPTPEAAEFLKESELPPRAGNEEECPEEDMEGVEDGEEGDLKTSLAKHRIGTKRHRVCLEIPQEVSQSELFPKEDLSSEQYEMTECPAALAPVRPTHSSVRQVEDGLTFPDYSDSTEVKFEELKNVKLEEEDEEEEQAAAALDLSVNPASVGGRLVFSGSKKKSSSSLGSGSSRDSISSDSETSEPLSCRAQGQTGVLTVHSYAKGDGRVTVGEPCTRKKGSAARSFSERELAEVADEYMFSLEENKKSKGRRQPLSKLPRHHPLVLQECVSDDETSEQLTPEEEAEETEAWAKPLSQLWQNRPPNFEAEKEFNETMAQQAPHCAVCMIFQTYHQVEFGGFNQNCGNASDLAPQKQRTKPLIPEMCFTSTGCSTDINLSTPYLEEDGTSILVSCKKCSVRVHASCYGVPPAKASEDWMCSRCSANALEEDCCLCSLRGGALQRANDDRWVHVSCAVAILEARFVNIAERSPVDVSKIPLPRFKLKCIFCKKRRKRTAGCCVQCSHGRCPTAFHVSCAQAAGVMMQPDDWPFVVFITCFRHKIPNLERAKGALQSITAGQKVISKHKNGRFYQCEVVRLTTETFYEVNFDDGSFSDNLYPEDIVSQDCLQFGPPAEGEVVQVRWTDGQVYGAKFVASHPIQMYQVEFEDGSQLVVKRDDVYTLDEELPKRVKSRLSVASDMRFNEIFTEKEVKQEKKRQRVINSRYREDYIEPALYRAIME
Regarding `CCN(CC)c1nn2c(=O)c(C(=O)NCCc3ccccc3)cnc2s1`, the “activity change, negative = inhibition” value was -12%. For the compound `Cc1ccc2c(c1)C(c1ccccc1)N(C(=O)c1ccc(F)cc1)CC(=O)N2` (centres undefined), the “activity change, negative = inhibition” value is -0.699%. `CCOc1ccc(OCC)c(Nc2nc3ccccc3n3nnnc23)c1`: the “activity change, negative = inhibition” value was -3.36%.

For `COc1ccc(-c2cn3c(C)c(C(=O)Nc4cc(C)cc(C)c4)sc3n2)cc1`, the “activity change, negative = inhibition” value is -14.4%. Consider `NC(=O)C1CCN(C2OC(=O)c3ccccc32)CC1` (centres undefined), for which the “activity change, negative = inhibition” value was -12.3%. On the same count and under the same terms, with `CCOc1ccc(C2C(=O)N(C3CCCCC3)CC(=O)N2CCC2=CCCCC2)cc1OC` (centres undefined) the figure was -12.8%; with `Cc1ccnc2nc(C(=O)Nc3nnc(-c4ccccc4)o3)nn12`, -18% [at 57.1 µM]. Take `CC1CCCN(CCOCCOc2ccccc2-c2ccccc2)C1` (centres undefined): the Potency was 20 µM (active).

Regarding `Cc1ccc(NC(=O)C(Cc2ccccc2)NS(=O)(=O)c2ccc3c(c2)oc(=O)n3C)cc1C` (centres undefined), the “activity change, negative = inhibition” value was -19.5%. Take `CCN(CC)c1ccc(NC(=O)CN2CCN(CC(=O)Nc3ccc(Cl)cc3)CC2)cc1`: the Potency was 44.7 µM (active).

In the case of `CCCCCCCCCOC1OC(CO)C(O)C(O)C1NC(C)=O` (centres undefined), the “activity change, negative = inhibition” value was -7.22%. As for `COc1ccccc1Nc1nc(N)nc(CN(C)C2CCCCC2)n1`, the Potency was 15.8 µM (active). Turning to `Cc1ccc(-n2c(-c3ccc(Cl)cc3)n[nH]c2=S)cc1`, the Potency is 50.1 µM (active).

In the case of `O=C(CNCCC1=CCCCC1)Nc1ccccc1N1CCCCCC1`, the Potency was 56.2 µM (active). With `COc1ccc2oc(=O)c(-c3cn4c(n3)sc3cc(OC)ccc34)cc2c1`, the “activity change, negative = inhibition” value was -17%. Take `CC(=O)c1cccc(NC(=O)C2COc3ccccc3O2)c1` (centres undefined): the “activity change, negative = inhibition” value was -2.33%. For `Cc1ccc(N2CC(C(=O)Nc3ccc(N(C)C)cc3)CC2=O)cc1Cl` (centres undefined), the “activity change, negative = inhibition” value is -14.2%. Consider `N#Cc1ccccc1-n1c(N)c(C(=O)N2CCCC2)sc1=S`, for which the Potency was 56.2 µM (active). Turning to `CCOC(=O)c1c(S(=O)(=O)N2CCCC(C(=O)NCc3cccc(C)c3)C2)c(C)n(C)c1C` (centres undefined), the “activity change, negative = inhibition” value is -17.7%. As for `Cc1ccc(-c2cn3c(n2)sc2cc(C(=O)NCCCc4ccccc4)ccc23)cc1`, the “activity change, negative = inhibition” value is -4.28%. As to `COc1ccc(CN2CCC(=O)c3ccccc3S2(=O)=O)cc1`, the “activity change, negative = inhibition” value was -16.6%. With `COc1cc(NC(=O)Cn2c(=O)n(Cc3ccco3)c(=O)c3oc4ccccc4c32)cc(OC)c1`, the “activity change, negative = inhibition” value is -12.1%. In the case of `CCCS(=O)(=O)c1ncc(Cl)c(C(=O)Nc2scc(-c3ccccc3)c2C(=O)OCC)n1`, the “activity change, negative = inhibition” value is -35.8%.

Take `O=C(N/N=C/c1ccccn1)C12CC3CC(CC(C3)C1)C2`: the “activity change, negative = inhibition” value was 6.29%. Turning to `O=C(c1ccc(F)cc1)N1CCCC(C(=O)N2CCCCC2)C1` (centres undefined), the “activity change, negative = inhibition” value is -5.84%. As for `O=C(NCc1ccccc1Cl)c1cccn1-c1nnc(N2CCCCC2)s1`, the “activity change, negative = inhibition” value is -28.2%. In the case of `Cc1cc(OCCCN2CCN(Cc3ccccc3)CC2)ccc1[N+](=O)[O-]`, the Potency was 10 µM (active). As for `O=S(=O)(c1ccccc1)c1nc(-c2ccc(Cl)cc2Cl)oc1N1CCCCC1`, the “activity change, negative = inhibition” value was -30.6%.

On to `CC1=C(C(=O)N2CCN(c3cccc(C(F)(F)F)c3)CC2)C2(CCCCC2)OC1=O`, for which the Potency result is “inactive”. On to `CCOc1ccc(C(=O)N(Cc2ccc(N(C)C)cc2)C2CCS(=O)(=O)C2)cc1` (centres undefined), for which the “activity change, negative = inhibition” value is -25.5%.

With `Cc1nc2ccn(Cc3cccs3)c(=O)c2cc1C(=O)NCc1ccc(Cl)cc1`, the “activity change, negative = inhibition” value is -15.3%. With `COCCCNC(=O)c1ccc(CNS(=O)(=O)c2ccc(NC(C)=O)cc2)cc1`, the Potency was 50.1 µM (active).

As to `CCOC(=O)c1ccc(NC(=O)c2ncn(-c3ccccc3)n2)cc1`, the “activity change, negative = inhibition” value was -1.37%. `C/C=C/c1ccc(OCC(=O)NNC(=O)CN(C)S(=O)(=O)c2ccc(C)cc2)c(OC)c1`: the “activity change, negative = inhibition” value was -24.8%.

For the compound `COc1cccc2c1C(=O)c1c(O)c3c(c(O)c1C2=O)CC(O)(C(C)=NNC(=O)c1ccc(Cl)c(Cl)c1)CC3OC1CC(N)C(O)C(C)O1` (centres undefined), the Potency is 50.1 µM (active). Consider `O=C1C(Cl)=C(Oc2ccccc2)C(=O)c2ccccc21`, for which the Potency is 1 µM (active). On to `C=CCNC(=O)c1ccc2nc(-c3ccco3)c(-c3ccco3)nc2c1`, for which the “activity change, negative = inhibition” value was -28.5% [at 57.1 µM]. For the compound `Cc1cccc(-c2nc(SCc3ccc(Br)cc3)n3[nH]c(=O)cc3n2)c1`, the “activity change, negative = inhibition” value is -14%. Regarding `CCc1cc2c(cc3c(=O)n(CC(=O)NCc4cccc(Cl)c4)nc(CC)n32)s1`, the “activity change, negative = inhibition” value was -15.3%. Regarding `O=C(Cn1cncn1)N/N=C/c1c2ccccc2cc2ccccc12`, the “activity change, negative = inhibition” value was 5.2%.

For `CCOc1ccc(NC(=O)CCc2c(C)nn(-c3ccc(N4CCCC4)nn3)c2C)cc1`, the “activity change, negative = inhibition” value was -22.7%. Still for that read-out and setting: the value for `CC(=O)Nc1cccc(NC(=O)CSc2nccn2Cc2ccc3c(c2)OCO3)c1` was -21%. On to `CCc1cccc(-n2nnc(-c3nsc(NC(=O)c4ccc(C)cc4)n3)c2C)c1`, for which the “activity change, negative = inhibition” value was -18.2%. The same measure, in the same setting: with `Cc1ccc(Cl)cc1N1CCN(C(=O)C2CCC(CNS(=O)(=O)c3cccs3)CC2)CC1` (centres undefined) the figure was -20.2%; with `O=C1Cc2cc(S(=O)(=O)Nc3ccc(OC(F)(F)F)cc3)cc3c2N1CCC3`, -14.3%; with `Cc1ccc(-c2cc(C(F)(F)F)c(C#N)c(SCC(=O)Nc3ccccc3)n2)cc1`, 1.72%. Same read-out and setting: the value for `CCc1nnc(SCC(=O)Nc2cc(OC)ccc2OC)nc1CC` was -0.649%; that for `Cc1ccc(C)c(N2CCN(C(=O)CCc3c(C)nc4c(c3C)c(=O)n(C)c(=O)n4C)CC2)c1` was -7.41%. Regarding `CCOc1cccc(/C=N/N2C(=O)CSC2=S)c1O`, the Potency is 20 µM (active).
